Results taken from the supplement of paper PMC7380943.
± gives the standard deviation of the averaged measurements.

What was measured:
[1] = system: CLZ3 (HCA2 human fibroblast dual HR-NHEJ reporter); assay: NHEJ repair efficiency (GFP+ cells) relative to control (log10 fold); higher = more non-homologous end joining; details: 5 µM; doxycycline 0.5 ug/mL
[2] = system: CLZ3 (HCA2 human fibroblast dual HR-NHEJ reporter); assay: HR repair efficiency (tdTomato+ cells) relative to control (log10 fold); higher = more homologous recombination; details: 5 µM; doxycycline 0.5 ug/mL
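Wherever HR repair efficiency (tdTomato+ cells) relative to control is given: compound given one day before doxycycline, which switches on I-SceI endonuclease expression to create double-strand breaks within the integrated reporter.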
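Wherever NHEJ repair efficiency (GFP+ cells) relative to control is given: compound given one day ahead of doxycycline, which switches on I-SceI endonuclease to cut the chromosomally integrated reporter and create DSBs.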

`O=c1c(-c2ccc(O)cc2)coc2cc(O)ccc12` [Daidzein] was tested, and the “NHEJ repair efficiency (log10)” value [1] was -0.0789 and the “HR repair efficiency (log10)” value [2] was -0.15.
`COc1cc([C@H]2OC[C@H]3[C@@H]2CO[C@@H]3c2ccc(O[C@@H]3O[C@H](CO)[C@@H](O)[C@H](O)[C@H]3O)c(OC)c2)ccc1O[C@@H]1O[C@H](CO)[C@@H](O)[C@H](O)[C@H]1O` [PinoresinolDiglucoside] was tested, and the “NHEJ repair efficiency (log10)” value [1] was -0.0902 and the “HR repair efficiency (log10)” value [2] was -0.138.
`CC(C)(O)[C@@H]1CC[C@](C)([C@H]2[C@@H](O)C[C@@]3(C)[C@@H]4C[C@H](O)[C@H]5C(C)(C)[C@@H](O)CC[C@@]56C[C@@]46CC[C@]23C)O1` [Cycloastragenol] was tested, and the “NHEJ repair efficiency (log10)” value [1] was -0.045 and the “HR repair efficiency (log10)” value [2] was 0.136.
`COc1ccc(C[C@H]2COC(=O)[C@@H]2Cc2ccc(O[C@@H]3O[C@H](CO)[C@@H](O)[C@H](O)[C@H]3O)c(OC)c2)cc1OC` [Arctiin] was tested, and the “NHEJ repair efficiency (log10)” value [1] was -0.18724 ± 8.6e-05 and the “HR repair efficiency (log10)” value [2] was -0.203 ± 0.1.
